The nature of test [1]: compound effects on lung adenocarcinoma cell viability – A549, calcein-AM fluorescence, 48 h, basal, profiling panel (AID 1162). Note: test concentration not given here. The conditions noted are these: higher = more signal.
Test [2] is described as follows: compound effects on differentiated 3T3-L1 adipocyte viability – cell-based, 3T3-L1 adipocytes, calcein-AM fluorescence, 48 h, basal, profiling panel (AID 1163). Note: test concentration not given here. The conditions noted are these: 3T3-L1 adipocytes viability, higher = more signal.
The nature of test [3]: compound effects on hepatocellular carcinoma cell viability – HepG2, calcein-AM fluorescence, 48 h, basal, profiling panel (AID 1164). Note: test concentration not given here. The settings on record: higher = more signal.
The nature of test [4]: compound effects on multiple myeloma cell viability – MM1S, calcein-AM fluorescence, 48 h, basal, profiling panel (AID 1165). Note: test concentration not given here. The conditions noted are these: higher = more signal.
Test [5] is described as follows: calcein-AM signal in unstimulated myeloma cells – cell-based, calcein-AM fluorescence, 48 h, PK04 Diversity Set, profiling panel (AID 1166).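 Note: cells grown under basal conditions without added stimulus; test concentration not given here.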 The settings on record: RPMI8226 myeloma viability, higher = more signal.
Test [6] can be described thus: JC-1 mitochondrial signal, unstimulated HepG2 cells – cell-based, JC-1 fluorescence, 24 h, 100 nL compound, profiling panel (AID 1167). Note: test concentration not given here. The conditions noted are these: HepG2 mitochondrial potential, higher = more signal.
Test [7] can be described thus: JC-1 mitochondrial signal, unstimulated adipocytes – cell-based, JC-1 fluorescence, 3T3-L1 adipocytes, 24 h, 100 nL compound, profiling panel (AID 1168). Note: test concentration not given here. The settings on record: JC-1 mitochondrial fluorescence, higher = more signal, called active from +8 up or from −8 down.
A short description of test [8]: JC-1 mitochondrial signal, unstimulated myeloma cells – cell-based, JC-1 fluorescence, RPMI8226, 24 h, 100 nL compound, profiling panel (AID 1169). Note: test concentration not given here. The settings on record: JC-1 mitochondrial potential fluorescence, higher = more signal.
Test [9] in a line: JC-1 mitochondrial signal, unstimulated MM1S myeloma – cell-based, JC-1 fluorescence, 24 h, 100 nL compound, profiling panel (AID 1170). Note: test concentration not given here. The settings on record: MM1S mitochondrial potential, higher = more signal.
Test [10] in a line: resazurin metabolic signal in A549 cells – cell-based, resazurin fluorescence, 24 h, PK04 Diversity Set, profiling panel (AID 1171). Note: test concentration not given here. The settings on record: A549 viability, higher = more signal, called active from +8 up or from −8 down.
Test [11] is described as follows: resazurin metabolic signal in HepG2 cells – cell-based, resazurin fluorescence, 24 h, PK04 Diversity Set, profiling panel (AID 1172). Note: test concentration not given here. The settings on record: HepG2 viability, higher = more signal. Background: The colour change of resazurin is a common sign of viable cells or microbes.
The nature of test [12]: budding yeast growth changes without added modifier – OD600, strain BY4716, 24 h, basal condition, primary screen (AID 1173). The settings on record: S. cerevisiae BY4716 growth, OD600, 24 h; higher = more signal, called active from +8 up or from −8 down.
Test [13] can be described thus: viability profiling in MM1S myeloma cells – cell-based, resazurin fluorescence, basal, 24 h, PK04 Diversity Set, profiling panel (AID 1174). Note: test concentration not given here. The conditions noted are these: higher = more signal, called active from +8 up or from −8 down.
Test [14] has as its target Dihydroorotate dehydrogenase (quinone), mitochondrial (Plasmodium falciparum (isolate 3D7)) (UniProt Q08210). In words: inhibition of P. falciparum DHODH – biochemical, C-terminal His tag, absorbance 600 nm, primary screen (AID 1175).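 Note: recombinant parasite enzyme with a five histidine tag at its C terminus; test concentration not given here.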 The conditions noted are these: PfDHODH enzyme, DCIP absorbance 600 nm; higher = more signal, called active from +8 up or from −8 down.
A short description of test [15]: inhibition of PAO1 biofilm formation – strain PAO1, LB-PBS medium, absorbance 600 nm, primary screen (AID 1176). Note: test concentration not given here. The settings on record: P. aeruginosa PAO1 growth/biofilm, A600, 12 h; higher = more signal.
Test [16] can be described thus: growth modulation of vineyard yeast isolate – strain RM11-1a, OD600, basal, 24 h, primary screen (AID 1177).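 Note: cultures grown under basal conditions with no added stressor; test concentration not given here.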 The conditions noted are these: S. cerevisiae RM11-1a growth, OD600, 24 h; higher = more signal, called active from +8 up or from −8 down.
Test [17] in a line: growth of efflux-deficient E. coli DRC39 – strain DRC39, OD650, 24 h, E. coli filamentation inducers, primary screen (AID 1178).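 Note: growth measured as culture turbidity by optical density at 650 nm; test concentration not given here.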 The conditions noted are these: E. coli DRC39 acrAB, higher = more signal, called active from +8 up or from −8 down.
Test [18] is described as follows: growth of efflux-deficient E. coli DRC39 – strain DRC39, OD650, 48 h, E. coli filamentation inducers, primary screen (AID 1179).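 Note: screen aims at cell division blockers that make cells filament.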 The settings on record: E. coli DRC39 delta-acrAB growth, higher = more signal, called active from +8 up or from −8 down.
The nature of test [19]: viability profiling in RPMI8226 myeloma cells – cell-based, resazurin fluorescence, basal, 24 h, PK04 Diversity Set, profiling panel (AID 1180).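 Note: RPMI8826 multiple myeloma cell line at 5000 cells per well; test concentration not given here.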 The conditions noted are these: higher = more signal.
Test [20] deals with E3 ubiquitin-protein ligase XIAP (Homo sapiens) (UniProt P98170). In words: small molecules binding XIAP protein – biophysical, small-molecule microarray, fluorescence 635 nm, primary screen (AID 1181).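 Note: score merges 667 nm emission and signal to noise over triplicate slides.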 The conditions noted are these: higher = more signal.

The source made the active and inactive calls. Unless noted, the rule behind the calls is not given here.

E3 ubiquitin-protein ligase XIAP (Homo sapiens), sequence (P98170 whole entry, looked up): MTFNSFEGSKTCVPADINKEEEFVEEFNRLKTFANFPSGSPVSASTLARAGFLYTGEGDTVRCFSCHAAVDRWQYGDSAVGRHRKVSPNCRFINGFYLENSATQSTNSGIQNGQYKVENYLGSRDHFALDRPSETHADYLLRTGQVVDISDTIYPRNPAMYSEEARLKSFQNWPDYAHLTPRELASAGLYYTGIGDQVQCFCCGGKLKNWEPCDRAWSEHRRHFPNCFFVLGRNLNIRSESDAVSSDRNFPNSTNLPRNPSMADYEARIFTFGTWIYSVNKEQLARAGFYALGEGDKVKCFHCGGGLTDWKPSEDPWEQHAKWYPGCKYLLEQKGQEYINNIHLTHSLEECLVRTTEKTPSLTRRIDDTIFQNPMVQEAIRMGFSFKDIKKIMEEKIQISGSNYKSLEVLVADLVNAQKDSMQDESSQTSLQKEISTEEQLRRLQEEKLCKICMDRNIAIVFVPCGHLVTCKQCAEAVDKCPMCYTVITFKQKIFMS
Dihydroorotate dehydrogenase (quinone), mitochondrial (Plasmodium falciparum (isolate 3D7)), sequence (Q08210 whole entry, looked up): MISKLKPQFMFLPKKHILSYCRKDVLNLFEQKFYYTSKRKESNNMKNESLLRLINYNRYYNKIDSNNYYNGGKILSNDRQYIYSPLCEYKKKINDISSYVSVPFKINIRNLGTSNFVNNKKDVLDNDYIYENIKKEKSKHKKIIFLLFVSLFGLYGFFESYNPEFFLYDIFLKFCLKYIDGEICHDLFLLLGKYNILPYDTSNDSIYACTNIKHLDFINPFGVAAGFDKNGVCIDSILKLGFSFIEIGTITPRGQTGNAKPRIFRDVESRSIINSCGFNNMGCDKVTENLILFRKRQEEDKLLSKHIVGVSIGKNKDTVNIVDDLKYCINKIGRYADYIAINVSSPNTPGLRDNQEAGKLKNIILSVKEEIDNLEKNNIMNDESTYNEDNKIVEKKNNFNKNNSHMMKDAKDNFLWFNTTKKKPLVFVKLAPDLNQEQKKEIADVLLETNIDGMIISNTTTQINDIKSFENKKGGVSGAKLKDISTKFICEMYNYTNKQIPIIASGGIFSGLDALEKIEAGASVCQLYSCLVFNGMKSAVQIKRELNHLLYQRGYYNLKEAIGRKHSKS

Take `CC(C)C[C@@H]1NC(=O)[C@@H]2C[C@H](C(=O)NCCCCCNC(=O)CS)[C@H](c3ccc(O)cc3)N2C1=O`: the z-score was 0.161 in [1]; 2.21 in test [2]; -0.787 in [3]; -0.263 in test [4]; -0.782 in [5]; -0.63 in test [6]. Also, the z-score in [7] was -0.195 (inactive); in [8], 0.393; in test [9], -1.1; in test [10] it was 0.16 (inactive); in test [11] it was 0.432; in test [12], -1.44 (inactive). Further, the z-score is 0.974 (inactive) in [13]; 2.91 (inactive) in [15]; -1.38 (inactive) in test [16]; -0.692 (inactive) in [17]; -0.539 (inactive) in [18]; 0.718 in test [19]. Also, the composite z-score in test [14] is -0.24 (inactive); in test [20], 0.302.

`COc1ccc(NN2C(C(O)c3ccccc3)C=CC3C(=O)N(C4CCCCC4)C(=O)C32)cc1` (stereo not given): the z-score was -0.408 in test [1]; -0.503 in test [2]; 0.0544 in test [3]; -1.37 in test [4]; -1.82 in test [5]; -0.536 in test [6]. The z-score in test [7] is 0.0258 (inactive); in test [8], -0.335; in test [9], -0.253; in [10] it was 1.67 (inactive); in test [11], -0.403; in [12], 0.047 (inactive). The z-score in test [13] was -0.0925 (inactive); in test [15], 0.505 (inactive); in [16], 1.5 (inactive); in test [17], -0.0187 (inactive); in test [18], 0.0413 (inactive); in test [19] it was 0.0134. In addition, the composite z-score in test [14] is -0.638 (inactive); in [20], 0.0348.

Turning to `Cc1ccc(S[C@]2(C(=O)NC(C)C)CC(=O)N(Cc3ccccc3)[C@@H]2c2ccc(CO)cc2)cc1`, the z-score in [1] was 1.72; in test [2], -0.089; in test [3], 1.15; in [4], 0.0456; in [5], 1.23; in test [6], 1.18. The z-score is 0.391 (inactive) in test [7]; 0.135 in test [8]; -0.177 in test [9]; -0.3 (inactive) in [10]; 0.15 in test [11]; -0.0962 (inactive) in test [12]. Moreover, the z-score was -0.792 (inactive) in test [13]; 0.637 (inactive) in test [15]; -0.949 (inactive) in [16]; 1.19 (inactive) in [17]; 1.62 (inactive) in test [18]; 1 in [19]. In addition, the composite z-score in test [14] is -1.33 (inactive); in test [20], -0.177.

Consider `COC(=O)[C@H](Cc1ccccc1)N1CC(C)(OC)O[C@@H](Cc2ccccc2)[C@H]1/C=C/C1CC1` (stereo not given in full), for which the z-score was -0.572 in test [1]; -0.317 in [2]; 0.299 in test [3]; 0.391 in [4]; -0.304 in test [5]; 0.208 in test [6]. The z-score in test [7] was -0.394 (inactive); in [8], 0.28; in test [9], -0.521; in test [10], 0.379 (inactive); in test [11], 0.0905; in [12], -0.968 (inactive). The z-score in test [13] was -0.32 (inactive); in [15], -0.532 (inactive); in test [16], 0.815 (inactive); in test [17] it was -0.311 (inactive); in [18], 0.215 (inactive); in test [19] it was -0.249. Besides, the figures for the composite z-score in test [14] and in test [20] were 0.512 (inactive) and 0.0583, respectively.

Regarding `CN1C(=O)C2C(C1=O)C1C=C(CCCO)C2C(C2CC2)N1C` (stereo not given), the z-score is -0.0397 in test [1]; -0.333 in [2]; 0.019 in [3]; 0.828 in [4]; 0.929 in [5]; 1.18 in test [6]. Also, the z-score in test [7] is 0.693 (inactive); in test [8], -0.786; in test [9], -0.641; in [10], -1.61 (inactive); in test [11], -1.15; in test [12], 0.275 (inactive). For the same compound, the z-score was -0.228 (inactive) in [13]; -0.214 (inactive) in test [15]; -0.593 (inactive) in test [16]; 0.796 (inactive) in test [17]; 1.44 (inactive) in test [18]; -0.965 in [19]. The composite z-score in test [14] was -2.87 (inactive); in [20], 0.333.

Consider `COC(=O)[C@@]1(Cc2ccc(F)cc2)[C@H]2c3cc(C(=O)N(C)C)n(Cc4cccc5ccccc45)c3C[C@H]2CN1C(=O)c1ccccc1`, for which the z-score is -0.994 in [1]; -0.296 in [2]; 0.156 in test [3]; -0.0591 in test [4]; -0.489 in [5]; -0.0443 in test [6]. In addition, the z-score is -2.25 (inactive) in [7]; -0.207 in test [8]; -0.774 in test [9]; 0.0731 (inactive) in test [10]; -0.488 in [11]; 1.91 (inactive) in test [12]. The z-score is -1.32 (inactive) in test [13]; 1.75 (inactive) in [15]; 1.75 (inactive) in test [16]; -0.609 (inactive) in test [17]; -0.707 (inactive) in test [18]; -1.04 in test [19]. Also, the composite z-score in [14] is -0.0341 (inactive); in test [20], 1.6.

Consider `CC[C@@H](O[Si](C#C[Si](C(C)C)(C(C)C)C(C)C)(C(C)C)C(C)C)c1cn([C@H](C)c2ccccc2)nn1`, for which the z-score in [1] was -0.7; in [2], -0.685; in test [3], -0.499; in [4], 0.375; in [5] it was 0.253; in test [6] it was -0.0266. Further, the z-score is -1.02 (inactive) in [7]; 0.0594 in test [8]; -0.876 in test [9]; 0.566 (inactive) in test [10]; -0.0011 in test [11]; 1.66 (inactive) in [12]. Besides, the z-score in [13] is 0.248 (inactive); in [15], 0.596 (inactive); in test [16], 0.887 (inactive); in test [17], -0.263 (inactive); in [18], 0.142 (inactive); in [19] it was 0.328. For the same compound, the figures for the composite z-score in test [14] and in test [20] were 0.308 (inactive) and -0.209, respectively.

For `CCOC(=O)C[C@H]1[C@H](OC(=O)c2ccc(-c3ccccc3)cc2)[C@@H](NC(=O)c2ccc(-c3ccccc3)cc2)c2cc(OCCCO)ccc2N1C(=O)c1ccccc1`, the z-score in test [1] is -0.555; in test [2] it was -0.132; in test [3], -0.134; in test [4], 0.125; in test [5] it was -0.473; in test [6], 0.642. For the same compound, the z-score is -0.45 (inactive) in test [7]; 0.812 in test [8]; 0.0869 in [9]; -0.769 (inactive) in test [10]; -0.697 in [11]; 1.36 (inactive) in [12]. For the same compound, the z-score in test [13] was -1.01 (inactive); in [15], 0.0307 (inactive); in test [16] it was 0.795 (inactive); in test [17] it was -0.168 (inactive); in test [18], -0.331 (inactive); in test [19] it was -0.967. The composite z-score in test [14] was -0.0085 (inactive); in test [20], 0.0766.

For `CCCCCCc1nc(-c2ccc(OC)nc2)c(C)c2c1[Si](C(C)C)(C(C)C)OC2`, the z-score in test [1] was -0.405; in test [2], 1.26; in [3] it was 0.002; in test [4], -2.26; in [5], -2.79; in test [6], 0.103. Besides, the z-score in [7] was 0.251 (inactive); in test [8], -0.641; in test [9], 0.498; in test [10], 0.863 (inactive); in test [11], 0.167; in test [12], -0.121 (inactive). Also, the z-score was 1.86 (inactive) in test [13]; 0.444 (inactive) in [15]; -0.745 (inactive) in test [16]; 0.746 (inactive) in [17]; -0.0026 (inactive) in test [18]; 0.781 in test [19]. For the same compound, the values for the composite z-score in test [14] and in [20] were -3 (inactive) and 0.128, respectively.

(Values after PubChem BioAssay.)
